# According to PubChem BioAssay AID1347416 (National Center for Advancing Translational Sciences (NCATS), 2020):
# About 1,600 (39%) of roughly 4,100 compounds were called active. Not shown: some 25% with an inconclusive outcome. The list shows a part of the results. Values without a mark were called inactive. Calls come from the whole dose curve; as a rule, active = well fitted inhibition curve with a large enough effect; inconclusive = small, poorly fitted or top-dose-only effect; inactive = no such curve, though single readings can be large or run the other way.
# Experiment: qHTS Validation assay for Inhibitors of Plasmodium falciparum Dd2 growth in vitro; note: nearly all actives have a fitted effect of over 70% in size
# Settings: P. falciparum Dd2 in RBCs, SYBR Green growth, 72 h; series mostly up to 28.7 µM; activity change, negative = inhibition: at the top concentration
# Procedure, shortened: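 P. falciparum Dd2-infected red blood cells (2.5% hematocrit, 0.3% parasitemia) grown 72 h at 37 °C under 5% O2 with compounds in a titration, 29 uM to 0.5 nM final. Growth read as SYBR Green-1 fluorescence after ~16 h lysis; artesunate 300 nM as positive control.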
# % is set by controls: 0 for no effect and ±100 for the full control effect; potency is the fitted concentration of half-maximal effect.
Structure (SMILES),"activity change, negative = inhibition",Potency
CCCOc1ccc(-c2nonc2NC(=O)c2cc(OC)c(OC)c(OC)c2)cc1OCCC,,5.96 µM (active)
Cc1nonc1CC(=O)N1CCCC(CNS(=O)(=O)c2cccs2)C1 (centres undefined),47.9%,
Nc1nonc1-n1nnc(C(=O)N/N=C/c2cccs2)c1-c1ccc2c(c1)OCO2,,1.68 µM (active)
COc1ccccc1N1CCN(C[C@@H]2C=C(C)[C@H](Cc3nnc(-c4cncn4C)o3)C[C@H]2C(C)C)CC1,,10.6 µM (active)
CS(=O)(=O)N(C1CC1)C1CCOC2(CCN(C(=O)C3(c4ccccc4)CC3)CC2)C1 (centres undefined),0.781%,
CCN1CCN(c2cc(C)c3cc(NC(=O)/C=C/c4ccc(C)cc4)ccc3n2)CC1,,4.22 µM (active)
CCC(C)NC(=O)N1CC(Oc2ccc(-c3noc(C4CCOCC4)n3)cc2)C1 (centres undefined),-7.58%,
COc1ccc(CCNC(=O)CCn2c(=O)c3ccccc3n(Cc3cc(C)ccc3C)c2=O)cc1OC,10.4%,
Cc1ccc(CN2CCC(CNC(=O)c3cnn(-c4ccc(C)cc4)c3C3CCN(C(=O)OC(C)(C)C)CC3)CC2)cc1,,8.41 µM (active)
O=C1CCCCN1Cc1nc(C2CCOC2)no1 (centres undefined),38.8%,
Cc1ccc(C2Cn3cnc(C(=O)N4CCC(C(=O)NCc5ccco5)CC4)c3CO2)cc1 (centres undefined),-7.92%,
CCCOC(=O)c1c(NC(=O)C(C)Sc2nc(-c3ccccc3)cc(C(F)(F)F)n2)sc(C(=O)N(C)C)c1C (centres undefined),,1.68 µM (active)
COc1ccc(Cl)cc1C(=O)NCc1nnc2c(-c3nc(C(C)C)no3)cccn12,7.64%,
CC(NCc1ccccc1O)C12CC3CC(CC(C3)C1)C2 (centres undefined),,0.0944 µM (active)
CC1=C[C@@H](CNC(=O)c2cnccn2)[C@H](C(C)C)C[C@H]1Cc1nc2ccc(F)cc2[nH]1,-19% [at 43.1 µM],
COc1ccc(-c2ccc3ncc(Nc4cccc(C(F)(F)F)c4)n3n2)cn1,,12.2 µM (active)
NCC(=O)N1CCC(n2nccc2NC(=O)c2ccc3c(c2)OCO3)CC1,37.3%,
CCCC(O)c1nc2ccccc2n1CCCCOc1ccc(OC)cc1 (centres undefined),,15 µM (active)
c1ccc(CCNc2ccnc3cc4ccccc4cc23)cc1,,1.68 µM (active)
Cc1ccccc1CN1CCc2nc(C(=O)NCCOc3ccccc3)oc2CC1,21.9% [at 43.1 µM],
Cc1cc(C)cc(N(CC(=O)NCc2ccc3c(c2)OCO3)C(=O)CCC(=O)Nc2ccccn2)c1,,4.22 µM (active)
O[C@H]1CC[C@@H](Cc2cc(-c3ccc(F)cc3)on2)O[C@@H]1CNC1CCCCC1,,2.43 µM (active)
CCCn1c(SCC(=O)Nc2cc(Cl)ccc2Cl)n[nH]c1=O,,5.31 µM (active)
O=C(Nc1cccc(Oc2ccc(C(=O)O)c(C(=O)O)c2)c1)c1ccc(-c2ccccc2)cc1,11.3%,
Cc1noc(C)c1-c1cc2c(cc(-c3ccccc3)n2C)c(-c2cccnc2)n1,,10.9 µM (active)
COc1ccc(CNC[C@H]2O[C@H](Cc3cc(-c4ccc(OC)cc4)on3)CC[C@@H]2O)cc1,,10.6 µM (active)
c1ccc(Oc2ccc(Nc3cnc4ccc(N5CCOCC5)nn34)cc2)cc1,,7.69 µM (active)
COc1ccc(CCN2CCC(Nc3nc4ccccc4n3Cc3ccc(F)cc3)CC2)cc1,,2.37 µM (active)
Cc1cccc(CSc2nn3c(=O)c(C)nnc3s2)c1,-11%,
